Test results as given in PubChem BioAssay (NCI).
About 83,000 compounds went through this panel and 20% of them were active in at least one assay; those are over-represented in the sample as a whole.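 Plates (96-well) were seeded with cells, treated with compound at one concentration, and incubated for 48 hours before percent growth was determined.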 Unmarked numbers belong to inactive results. Active and inactive are the calls of the source.

What follows are compounds tested on NCI-H226 lung (assay: NCI-60 one-dose screen, 48 h (100 = growth as untreated, 0 = no growth, -100 = all killed)). Conditions: 10 µM.
Protocol: Growth inhibition of the NCI-H226 human Non-Small Cell Lung tumor cell line is measured as a screen for anti-cancer activity. Cells are grown in 96 well plates and exposed to the test compound for 48 hours. Compounds are tested at a single concentration, which is 10^-5 M for most compounds. The reported endpoint is percent growth (GI% or GIPRCNT), where numbers from 0 - 100% represent growth inhibition, and numbers from -100% - 0 represent cell death. For example, a value of 40 represents 60% growth inhibition. A value of 0 means no net growth occurred over the course of the experiment. A value of -40 indicates 40% of cells at the beginning of the experiment died by the end of the experiment. A value of -100 means all cells are dead at the end of the experiment.
NCI-60 Human Tumor Cell Lines Screen was performed using the standard one-dose NCI protocol, which is described in more detail at https://dtp.cancer.gov/discovery_development/nci-60/default.htm.
Compounds with GIPRCNT values below 10 were considered active. Activity score was based on GIPRCNT using the following formula: […]
Score is 0 for GIPRCNT values of 100 or above, 50 for GIPRCNT values of 0, and 100 for GIPRCNT values of -100.
For `COc1ccc(C2CC(c3cc(OC)c(OC)c(OC)c3)=NN2c2ccc(S(N)(=O)=O)cc2)cc1` (stereo not given), the growth was 61.9%. Work on `C[C@@H](Oc1cc(-c2cnn(C3CC4(CCCNC4)C3)c2)cnc1N)c1c(Cl)ccc(F)c1Cl` (stereo not given in full) yielded a growth of 58.8%. `COc1cc(/C=C/C(=O)C2=C(/C=C/c3ccc(O)c(OC)c3)NC(=O)NC2c2ccc(O)c(OC)c2)ccc1O` (stereo not given) was tested, and the growth was 91.8%. Compound `CON=C1C[C@]2(C[C@@H]3C[C@@H](C/C=C(\C)C[C@@H](C)/C=C/C=C4\CO[C@@H]5[C@H](O)C(C)=C[C@@H](C(=O)O3)[C@]45O)O2)O[C@H](/C(C)=C/C(C)C)[C@H]1C` has a growth of 72%. With `COc1cc(C(=O)/C=C/c2c(-c3cccs3)nc3sccn23)cc(OC)c1OC` the growth was 26.2%. With `C[C@@H](Oc1cc(-c2cnn(C3CC4(CNC4)C3)c2)cnc1N)c1c(Cl)ccc(F)c1Cl` the growth was 65.9%. Compound `C[C@H]1C(=O)C23CCC1C[C@@]21O[C@@H]2C(C)(C)C=CC(=O)C23COC1=O` has a growth of 94.2%. With `NC1=NC(c2ccccc2OS(=O)(=O)c2ccc(Br)cc2)n2c(nc3ccccc32)N1` (stereo not given) the growth was 102%. For `C=CC(=O)N1CC2(CCC(n3nc(-c4ccc(Oc5ccccc5)cc4)c4c(N)ncnc43)CC2)C1`, the growth was -77.7% (active). Compound `COC1(OC)C2(Cl)C=C(c3ccccc3)C1(Cl)C(Cl)=C2Cl` (stereo not given) has a growth of 102%. For `C=CC[P+](c1ccccc1)(c1ccccc1)c1ccccc1`, the growth was 74.1%. With `C(=C\c1ccccc1)/CN1CCN(C(c2ccccc2)c2ccccc2)CC1` the growth was 86.3%. Compound `Clc1ccc(C2=NN(c3ccccc3)[C@H](c3cn(-c4ccccc4)nc3-c3ccccc3)C2)cc1` has a growth of 96.1%. `Cc1nc2cc(Nc3nc(Nc4ccc(F)cc4)nc(N4CCCC4)n3)ccc2n1Cc1ccccc1` was tested, and the growth was -17.1% (active). `Clc1ccc(Nc2ccnc(N3CCN(c4ccnc5cc(Cl)ccc45)CC3)n2)cc1` was tested, and the growth was 62.5%. In the case of `CN1CCc2cccc3c2C1Cc1ccc(O)c(O)c1-3` (stereo not given), the growth is reported as 80.8%. In the case of `COc1ccc(-c2nn(-c3ccc(NC(=O)c4ccc(Cl)c(Cl)c4)cc3)cc2-c2ccncc2)cc1Cl`, the growth is reported as 75.8%. Work on `Cn1c2c(cc(S(=O)(=O)c3ccccc3)c1=O)CCc1c-2cnn1-c1cccc(Cl)c1` yielded a growth of 84.6%. With `FCOC(C(F)(F)F)C(F)(F)F` the growth was 106%. `CCCCC(CCCC)(S(=O)(=O)CC)S(=O)(=O)CC` gave a growth of 95.2%. For `Cc1cc(Cl)c2c(Cl)ccc(Cl)c2n1`, the growth was 110%. In the case of `Cc1nc2cc(Nc3nc(N4CCCCC4)nc(N4CCOCC4)n3)ccc2n1Cc1ccccc1`, the growth is reported as 28.4%. `OB(O)c1ccccc1` gave a growth of 105%. Work on `O/N=C/c1cccs1` yielded a growth of 107%. `Clc1ccc2c(N3CCN(c4ccnc(NC5CCCCC5)n4)CC3)ccnc2c1` gave a growth of 80.7%. `O=c1ccc2ccccc2o1` showed a growth of 102%. With `O=S(=O)(OCCO)c1ccccc1` the growth was 98.1%. Compound `COc1cccc(OC(=O)c2ccccc2)c1OC(=O)c1ccccc1` has a growth of 109%. `CCSc1nnc2c3cc(Br)ccc3n(C)c2n1` showed a growth of 93.6%. In the case of `CC1=C(C/C=C(\C)CCC[C@H](C)CCC[C@H](C)CCCC(C)C)C(=O)c2ccccc2C1=O`, the growth is reported as 110%. Compound `COc1ccc2c(c1)c(=O)oc1c(C)c(OCC(C)=O)ccc12` has a growth of 104%. For `Cn1c2c(cc(S(=O)(=O)c3ccccc3)c1=O)CCc1c-2cnn1-c1ccccc1Cl`, the growth was 117%. Work on `Cc1cc(C)c(S(=O)O)c(C)c1` yielded a growth of 99%. Work on `CSc1nnc(-c2sc3nnc(-c4ccccc4)c(-c4ccccc4)c3c2O)o1` yielded a growth of 87.7%. For `CC(=O)Nc1ccc(S(=O)(=O)N/N=C\c2ccc(Cl)c(Cl)c2)cc1`, the growth was 100%. With `COc1nc2c(cc1S(=O)(=O)c1ccccc1)CCc1c-2cnn1-c1cccc(Cl)c1` the growth was 80.3%. `Cc1ccc2c(c1)c(Sc1ccc(C(=O)NO)cc1)c1n2CN(C)CC1` was tested, and the growth was -0.932% (active). `NS(=O)(=O)c1cc(Br)c2c(c1)S(=O)(=O)NCN2` gave a growth of 113%. `CC(C)NCC(O)COc1ccc(CCOCC2CC2)cc1` (stereo not given) was tested, and the growth was 90.7%. `CSc1ccc(OC(C)=O)cc1C` gave a growth of 98.3%.
